Assay results: PubChem BioAssay
Active and inactive are the calls of the source.

What was measured:
[1] = compound effects on lung adenocarcinoma cell viability – A549, calcein-AM fluorescence, 48 h, basal, profiling panel (AID 1162); details: higher = more signal
[2] = compound effects on differentiated 3T3-L1 adipocyte viability – cell-based, 3T3-L1 adipocytes, calcein-AM fluorescence, 48 h, basal, profiling panel (AID 1163); details: 3T3-L1 adipocytes viability, higher = more signal
[3] = compound effects on hepatocellular carcinoma cell viability – HepG2, calcein-AM fluorescence, 48 h, basal, profiling panel (AID 1164); details: higher = more signal
[4] = compound effects on multiple myeloma cell viability – MM1S, calcein-AM fluorescence, 48 h, basal, profiling panel (AID 1165); details: higher = more signal;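 note: viability of MM1S multiple myeloma cells under basal unstimulated conditions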
[5] = calcein-AM signal in unstimulated myeloma cells – cell-based, calcein-AM fluorescence, 48 h, PK04 Diversity Set, profiling panel (AID 1166); details: RPMI8226 myeloma viability, higher = more signal;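 note: cells grown under basal conditions without added stimulus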
[6] = JC-1 mitochondrial signal, unstimulated HepG2 cells – cell-based, JC-1 fluorescence, 24 h, 100 nL compound, profiling panel (AID 1167); details: HepG2 mitochondrial potential, higher = more signal
[7] = JC-1 mitochondrial signal, unstimulated adipocytes – cell-based, JC-1 fluorescence, 3T3-L1 adipocytes, 24 h, 100 nL compound, profiling panel (AID 1168); details: JC-1 mitochondrial fluorescence, higher = more signal, called active from +8 up or from −8 down
[8] = JC-1 mitochondrial signal, unstimulated myeloma cells – cell-based, JC-1 fluorescence, RPMI8226, 24 h, 100 nL compound, profiling panel (AID 1169); details: JC-1 mitochondrial potential fluorescence, higher = more signal
[9] = JC-1 mitochondrial signal, unstimulated MM1S myeloma – cell-based, JC-1 fluorescence, 24 h, 100 nL compound, profiling panel (AID 1170); details: MM1S mitochondrial potential, higher = more signal
[10] = resazurin metabolic signal in A549 cells – cell-based, resazurin fluorescence, 24 h, PK04 Diversity Set, profiling panel (AID 1171); details: A549 viability, higher = more signal, called active from +8 up or from −8 down
Note: test concentration not given here.

SMILES	z-score [1]	z-score [2]	z-score [3]	z-score [4]	z-score [5]	z-score [6]	z-score [7]	z-score [8]	z-score [9]	z-score [10]
CC(C)(C)OC(=O)CC[C@]1(C(=O)NCC(O)CO)COC(c2ccc(OCCCO)cc2)=N1 (stereo not given in full)	0.208	-0.388	-0.665	-1.01	0.418	-0.76	0.176 (inactive)	0.527	-0.23	0.706 (inactive)
CN(C)CCCCCCNC(=O)[C@@H]1C[C@@H]2C(=O)N[C@@H](CCCCN)C(=O)N2[C@@H]1c1cccc(OCCO)c1	0.73	0.565	1.25	-0.137	0.207	1.87	0.247 (inactive)	-0.209	0.135	0.159 (inactive)
[N-]=[N+]=Nc1ccccc1C[C@]1(C(=O)NCC(O)CO)N=C(c2ccc(OCCCO)cc2)O[C@H]1c1ccccc1N=[N+]=[N-] (stereo not given in full)	-1.04	-0.676	-1.12	-2.98	-3.14	-0.162	0.153 (inactive)	-1.19	-1.3	-1.19 (inactive)
NCCCCCNC(=O)[C@@H]1C[C@@H]2C(=O)N[C@@H](Cc3ccccc3)C(=O)N2[C@@H]1c1cccc(OCCO)c1	-0.349	0.512	-0.442	0.143	-0.371	-1.04	-0.684 (inactive)	-0.0752	0.894	-0.403 (inactive)
O=C1NC(=O)C2C1C=CC(C(O)c1cccc3ccccc13)N2Nc1ccccn1 (stereo not given)	0.428	-0.608	-0.32	0.002	-0.0565	0.15	-0.0987 (inactive)	-0.216	-0.184	-0.721 (inactive)
COc1ccc([Si](C)(C)[C@H]2[C@H](CCO)O[C@@]3(C(=O)N(Cc4ccc(N5C(=O)COc6ccccc65)cc4)c4ccccc43)[C@@H]2C)cc1	-0.525	0.0432	-3.14	-2.36	-4.33	-0.509	1.36 (inactive)	-1.07	-2.12	-2.35 (inactive)
CCC(CC)C(O)C1C=CC2C(=O)N(C)C(=O)C2N1Nc1ccccc1 (stereo not given)	0.095	-1.07	0.597	-0.299	-0.469	-0.843	-0.83 (inactive)	-0.802	0.0765	0.78 (inactive)
